Shown are actives, neighbours in structure and some others; about 3.1% of the full set was active somewhere.
DRD3 agonist: agonists of human D3 dopamine receptor; AID 652048; P35462; max activation, %; D3R DiscoveRx beta-arrestin cells, luminescence, 90 min; 0.58% of 410,000 active; in the data active = max activation above about 30%; note: 0% is about no effect
Target sequence (P35462 whole entry, looked up): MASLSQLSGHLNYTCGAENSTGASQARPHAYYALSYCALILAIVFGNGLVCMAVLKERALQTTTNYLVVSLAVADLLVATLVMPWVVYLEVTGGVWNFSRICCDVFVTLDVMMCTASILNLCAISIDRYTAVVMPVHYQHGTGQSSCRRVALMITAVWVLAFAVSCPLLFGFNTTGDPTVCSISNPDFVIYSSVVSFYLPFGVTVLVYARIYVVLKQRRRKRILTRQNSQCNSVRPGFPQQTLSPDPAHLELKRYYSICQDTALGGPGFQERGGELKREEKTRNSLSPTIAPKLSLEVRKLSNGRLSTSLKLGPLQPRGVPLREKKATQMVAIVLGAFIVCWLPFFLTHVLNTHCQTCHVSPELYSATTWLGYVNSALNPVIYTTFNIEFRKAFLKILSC
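Agonist mode: compounds and dopamine controls were applied to plated cells for 90 min at 37 degrees C after an overnight attachment at 1500 cells/well. Luminescent read-out followed 30 - 60 minutes at room temperature with DiscoveRx detection reagent.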
D3 antag: antagonists of human D3 dopamine receptor; P35462; D3R cells, DiscoveRx beta-arrestin luminescence, antagonist mode; active compounds read low; max response, negative = inhibition, %; 2.5% of 360,000 active; AID 652054; in the data active = max response below about -50%; inconclusive = no clear call, values can overlap the other calls; note: % is set by controls: 0 for no effect and ±100 for the full control effect
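Cells plated overnight at 1500 cells/well, then exposed to library compounds with dopamine controls for 90 minutes at 37 degrees C. DiscoveRx reagent added for 30–60 minutes at room temperature; luminescence read, quantitative HTS format.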
RGS4 inh: blocks human RGS4-accelerated GTP hydrolysis | Transcreener GDP fluorescence polarization, RGS4-accelerated GTP hydrolysis | Potency, µM (top dose mostly 114 µM), without a hit: top-dose activity change, negative = inhibition, actives largely listed as inhibitors | 0.039% of 390,000 active | AID 504845; active = well fitted inhibition curve with a large enough effect; inconclusive = small, poorly fitted or top-dose-only effect; inactive = no such curve, though single readings can be large or run the other way; note: potency is the fitted concentration of half-maximal effect; % is set by controls: 0 for no effect and ±100 for the full control effect; nearly all actives have a fitted effect of over 75% in size
Target sequence (P49798 whole entry, looked up): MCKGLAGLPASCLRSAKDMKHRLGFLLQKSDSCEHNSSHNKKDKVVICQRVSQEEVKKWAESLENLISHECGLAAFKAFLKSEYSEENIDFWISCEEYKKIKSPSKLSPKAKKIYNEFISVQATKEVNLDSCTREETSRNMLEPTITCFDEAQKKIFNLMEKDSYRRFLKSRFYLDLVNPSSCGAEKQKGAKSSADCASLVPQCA
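MLSMR compounds (23 nl, pin-transferred) preincubated 10 min at room temperature with a 500nM (2x) first reagent, then RGS4 at 900nM (2x) plus Transcreener GDP mix added; fluorescence polarization (620/688 nm) read before and after 90 min at 30 °C.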
uPA surface inh: blocks generation of uPA at the cell surface; cell surface uPA generation assay, qHTS; Potency, µM (highest dose often 38.3 µM), for the others: top-dose activity change, negative = inhibition, hits mostly inhibitors; 0.31% of 330,000 active; AID 540303; active = well fitted inhibition curve with a large enough effect; inconclusive = small, poorly fitted or top-dose-only effect; inactive = no such curve, though single readings can be large or run the other way; tested in mouse RAW 264.7 cells; note: potency is the fitted concentration of half-maximal effect; % is set by controls: 0 for no effect and ±100 for the full control effect; nearly all actives have a fitted effect of over 55% in size
Numbers without * were called inactive; ? = inconclusive; . = no result given; [ ] = another dose, or the depositor's remark.

SMILES	DRD3 agonist	D3 antag	RGS4 inh	uPA surface inh
O=C(NC1CC1)C1=C[C@H](c2c[nH]c3ccccc23)C[C@H](OCCCCO)O1	-15	-1	-9%	-5%
COc1cc(CNCc2ccccc2)c(Br)cc1OC1CCCC1	-18	-62*	12%	-5%
COc1cc(C(=O)Nc2c(C(=O)Nc3ccccc3F)oc3ccccc23)cc(OC)c1OC	3	.	8%	.
Cc1cc(NC(=O)c2ccc(Cl)cc2)cc(C)c1OCC(=O)N1CCOCC1	-1	1	-3%	4µM*
COc1cccc(-n2cc(C(=O)Nc3ccccc3C(N)=O)c3ccccc3c2=O)c1	0	.	12%	.
C=CCOc1c(CNc2ccc3[nH]c(=O)[nH]c3c2)cccc1OC	6	7	?	-2%
CCN(CC)CCN(C(=O)c1ccc2c(c1)CCCC2)c1nc2ccc(F)cc2s1	-4	-19	-19%	0%
Cc1cccc(C)c1NC(=O)c1ccc2sc([C@@H]3O[C@H](CO)[C@H](O)[C@H](O)[C@H]3O)nc2c1	-8	-52*	.	.
CCOC(=O)c1c(C)cc(O)cc1O	38*	10	-2%	-9%
Cc1cc2nc3ccc(=[N+](C)C)cc-3sc2cc1N	-16	-54*	-140%[56.9 µM]	?
O=C(O)c1cn(-c2ccccc2)nc1-c1ccc(Cl)cc1	9	-54*	-10%	2%
CC(=O)c1ccc(N=Nc2ccc(N)cc2)cc1	-2	?	20%	4µM*
N=C1S/C(=C\c2ccco2)C(=O)N1c1ccc2c(c1)OCO2	-7	-26	-41%	-8%
Cc1ccc(C(=O)NCCN2C3=NC[C@@H](Cc4ccccc4)N3C[C@H]2Cc2ccc(O)cc2)cc1Br	-15	-58*	-10%	-2%
CCOCCCNC(=O)c1ccc(N2CCCC2)c(NS(=O)(=O)c2ccc(C)cc2)c1	-3	-19	0%[56.9 µM]	-19%
CS(=O)(=O)c1ccc(Cn2c3c(c4cc(F)cc(F)c42)CCC[C@H]3CC(=O)O)cc1	.	.	68%[56.9 µM]	.
COc1ccc(NC(=O)CN(C)C(=O)CCCc2nc3ccccc3c(=O)[nH]2)cc1	1	7	-10%	0%
COc1cc(OC)c2c(c1C(CCN1CCOCC1)c1ccc(N(C)C)cc1)OC(=O)CC2c1ccc(N(C)C)cc1 (configuration not stated)	-33	-21	-7%	?
COc1ccc(/C(O)=C2/C(=O)C(=O)N(Cc3cccnc3)C2c2ccncc2)cc1F (configuration not stated)	-2	-136*	-37%	-1%
Cc1cc(C(=O)N/N=C/c2cc([N+](=O)[O-])ccc2O)c2ccccc2n1	-10	-65*	-3%	-8%
C=CCN(C)CC/C=C1\c2ccccc2CSc2ccccc21	-6	-73*	6%	-1%
O=C(/C=C/c1ccc(Br)cc1)N1CCN(Cc2ccccc2)CC1	-7	7	6%	-2%
CCCC(=O)Nc1sc(C)c(-c2ccc(C(C)CC)cc2)c1C#N (configuration not stated)	30*	41	4%	.
NC(=O)c1c(NC(=O)c2ccc([N+](=O)[O-])o2)sc2c1CCCC2	-5	-50*	6%	10%
Nc1nc(CN2CCN(c3cccc(Cl)c3)CC2)nc(N2CCCc3ccccc32)n1	16	-77*	3%	-2%
SMILES	DRD3 agonist	D3 antag	RGS4 inh	uPA surface inh
O=C(NNC(=S)Nc1cccc2ccccc12)c1cccc(Br)c1	0	?	-54%	11%
CCO[C@@H]1O[C@H](C(COCc2ccccc2)OCc2ccccc2)[C@H](OCc2ccccc2)[C@H]1O (some centres not stated)	-1	.	.	.
CCCN1C(=O)C(Cc2nc3ccccc3c(=O)n2CC)c2cc(Br)ccc21 (configuration not stated)	-10	.	-15%	.
COc1ccc2nc(-c3ccccc3)nc(SCC(=O)NCC3CCCO3)c2c1 (configuration not stated)	33*	0	24%	6%
COc1ccc(C(=O)CSc2nc(C)cc(C)c2C(=O)Nc2ccccc2C)cc1	-4	.	2%	.
COc1ccc(CNC(=O)c2cn(-c3cccc(OC)c3)c(=O)c3ccccc23)cc1	4	.	-29%	.
COc1ccc(-c2noc(N3CCC(C(=O)Nc4ccc(C)c(F)c4)CC3)n2)cc1OC	5	.	-25%	.
N#CC(=Cc1ccc(-c2ccccc2)cc1)C(=O)c1ccccc1	1	22	.	.
CC(OCC(O)CNCC1COc2ccccc2O1)c1ccc(Cl)cc1 (configuration not stated)	-3	-68*	-27%	6%
Cc1ccc(CNC(=O)CN(c2ccc(C(C)C)cc2)S(=O)(=O)c2c(C)n[nH]c2C)cc1	3	.	-3%	.
O=[N+]([O-])c1ccc(/C=N/N=C/c2ccc([N+](=O)[O-])o2)o1	-35	-81*	12%	.
O=C(O)c1ccc2c(c1Nc1ccccc1)C(=O)c1ccccc1C2=O	-14	-56*	-15%	-4%
COC(=O)c1c(-c2ccc(Cl)cc2)noc1N1CCN(c2cccc(OC)c2)CC1	82*	.	26%	.
Cc1ccc2c(c1)C(c1ccc(F)cc1)N(C(=O)c1ccc(S(=O)(=O)N3CCCCC3)cc1)CC(=O)N2 (configuration not stated)	-5	.	-11%	.
COCCCNc1nc2ccccc2nc1NS(=O)(=O)c1cccs1	-3	-64*	16%	1%
COc1ccc(N2CCN(CC(O)COc3ccc(F)cc3)CC2)cc1 (configuration not stated)	-20	-66*	-1%	-5%
O=C(CSc1nnnn1Cc1ccccc1)c1ccc(F)cc1	5	5	-16%	-11%
COc1ccc(Cl)cc1C(=O)NCC(c1ccco1)N(C)C (configuration not stated)	-16	-79*	-6%	0%
C=CCNC(=S)NNC(=O)c1cccn(Cc2ccc(Cl)c(Cl)c2)c1=O	-38	?	?	.
Cc1ccc(C(=O)c2c3ccc(N)cc3nn2CCC(N)=O)cc1	-13	-73*	-37%	1%
Cc1ccc(OCC(O)CN2CCN(c3ccccc3)CC2)cc1 (configuration not stated)	10	-75*	24%	1%
Cc1ccc(CN2CCN(Cc3cccc4c3OCO4)CC2CCO)cc1 (configuration not stated)	-28	-94*	21%	-6%
Cc1cc(S(=O)(=O)Nc2ccc(C(=O)NCCCN3CCOCC3)cc2)ccc1F	-20	-13	-16%	6%
O=C(CN1CCN(Cc2ccccc2)CC1)c1ccc(Br)cc1	-35	-62*	-3%	.

Compound activity as filed in PubChem.
